The results in this text go back to PubChem BioAssay (NCATS).

Test [1] is described as follows: qHTS for Inhibitors of the Functional Ribonucleoprotein Complex (vRNP) of Lassa (LASV) Arenavirus: LASV Primary Screen - GLuc reporter signal (AID 1347082; calls by dose curve; tested in HEK293 reporter line; also: nearly all actives have a fitted effect of over 60% in size).
Test [2] is described as follows: qHTS for Inhibitors of the Functional Ribonucleoprotein Complex (vRNP) of Lassa (LASV) Arenavirus: Viability assay - alamar blue signal for LASV Primary Screen (AID 1347083; calls by dose curve; tested in HEK293 reporter line; also: nearly all actives have a fitted effect of over 80% in size). (qHTS replaces the single test concentration by a dilution series.)
Test [3] is described as follows: qHTS for Inhibitors of the Functional Ribonucleoprotein Complex (vRNP) of Lymphocytic Choriomeningitis Arenaviruses (LCMV): Viability assay - alamar blue signal for LCMV Primary Screen (AID 1347085; calls by dose curve; tested in HEK293 reporter line; also: nearly all actives have a fitted effect of over 80% in size).
The target of test [4] is Nucleoprotein (Lymphocytic choriomeningitis virus (strain Armstrong)) (UniProt P09992). Description: qHTS for Inhibitors of the Functional Ribonucleoprotein Complex (vRNP) of Lymphocytic Choriomeningitis Arenaviruses (LCMV): LCMV Primary Screen - GLuc reporter signal (AID 1347086). Also: nearly all actives have a fitted effect of over 70% in size.

SMILES strings stand for the structures. Inconclusive results are not listed. The source made the active and inactive calls. Unless noted, calls follow the shape of the full dose curve.
Potency is read from the fitted curve at half-maximal effect.

Chain of Nucleoprotein (Lymphocytic choriomeningitis virus (strain Armstrong)) (P09992 whole entry, looked up): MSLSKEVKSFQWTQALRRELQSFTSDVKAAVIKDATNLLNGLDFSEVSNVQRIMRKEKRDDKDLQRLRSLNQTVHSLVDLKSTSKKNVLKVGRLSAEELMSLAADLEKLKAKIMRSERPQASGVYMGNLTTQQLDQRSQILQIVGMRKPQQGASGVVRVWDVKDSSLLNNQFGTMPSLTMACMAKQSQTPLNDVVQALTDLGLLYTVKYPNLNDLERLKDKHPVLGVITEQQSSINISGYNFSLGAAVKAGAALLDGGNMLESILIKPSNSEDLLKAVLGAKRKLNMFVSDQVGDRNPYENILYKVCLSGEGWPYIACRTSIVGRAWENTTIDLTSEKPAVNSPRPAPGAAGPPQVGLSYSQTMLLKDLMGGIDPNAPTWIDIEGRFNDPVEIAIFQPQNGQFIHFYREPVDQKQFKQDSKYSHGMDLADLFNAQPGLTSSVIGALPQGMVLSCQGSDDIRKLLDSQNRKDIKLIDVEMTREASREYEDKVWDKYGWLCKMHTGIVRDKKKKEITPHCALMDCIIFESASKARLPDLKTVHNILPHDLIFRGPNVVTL

With `CN(C(=O)C(Cl)Cl)c1ccc(OC(=O)c2ccco2)cc1`, the Potency result in test [1], in test [2], in test [3] and in test [4] was “inactive” throughout.
Regarding `CCCCCCCC(=O)OCC(O)CO` (stereo not given), the Potency result in test [1], in test [2], in test [3] and in test [4] was “inactive” in each case.
Regarding `O=C(NO)c1ccccc1`, the Potency result in test [1], in test [2], in test [3] and in test [4] was “inactive” throughout.
As to `C[C@@H](N)C1CCC(C(=O)Nc2ccncc2)CC1` (stereo not given in full), the Potency result in test [1] is “inactive”. For the same molecule, the Potency is 21.7 µM (active) in test [2], 0.863 µM (active) in test [3] and 9.68 µM (active) in test [4].
As to `OCCn1cc(-c2cnc3nnn(Cc4ccc5ncccc5c4)c3n2)cn1`, the Potency result in test [1], in test [2], in test [3] and in test [4] was “inactive” throughout.
Consider `CC(C)(C)COc1ccc(-n2cc(C(=O)O)cn2)cc1C#N`, for which the Potency entry in test [1], in test [2], in test [3] and in test [4] was “inactive” throughout.
Consider `CC(=O)OCC(=O)[C@@]1(O)[C@H](C)C[C@H]2[C@@H]3C=C(C)C4=Cc5c(cnn5-c5ccccc5)C[C@]4(C)[C@@H]3[C@@H](O)C[C@@]21C`, for which the Potency result in test [1], in test [2], in test [3] and in test [4] was “inactive” in each case.
In the case of `COc1ccccc1N1CCN(CC(O)COc2cc(OC)c(OC)c(OC)c2)CC1` (stereo not given), the Potency result in test [1], in test [2], in test [3] and in test [4] was “inactive” in each case.
Regarding `CCOc1cc2ncc(C#N)c(Nc3ccc(F)c(Cl)c3)c2cc1NC(=O)C=CCN(C)C`, the Potency in test [1] is 10.9 µM (active); in test [2] it was 1.93 µM (active); in test [3], 19.3 µM (active); in test [4], 24.3 µM (active).
Take `COc1cc2c(cc1OC)C(=O)CC2`: the Potency result in test [1], in test [2], in test [3] and in test [4] was “inactive” each time.
In the case of `Cc1ccccc1C(C(=O)NC1CCCC1)N(C(=O)Cn1cnc2ccccc21)c1cccc(F)c1` (stereo not given), the Potency result in test [1], in test [2], in test [3] and in test [4] was “inactive” each time.
As for `CCCCC(CC)COC(=O)c1ccccc1C(=O)O` (stereo not given), the Potency entry in test [1], in test [2], in test [3] and in test [4] was “inactive” each time.
Consider `C1Cc2[nH]nc(-c3nn[nH]n3)c2C1`, for which the Potency entry in test [1], in test [2], in test [3] and in test [4] was “inactive” in each case.
Regarding `CCN(CC)CCNC(=O)c1ccc(NC(C)=O)cc1`, the Potency result in test [1], in test [2], in test [3] and in test [4] was “inactive” each time.
`Cc1cccc(C)c1NC(=O)c1ccccc1C(=O)O`: the Potency result in test [1], in test [2], in test [3] and in test [4] was “inactive” each time.
For `CC1=NN(c2ccccc2)C(=O)C1`, the Potency result in test [1], in test [2], in test [3] and in test [4] was “inactive” each time.
As to `Cc1cc2c(cc1C1(c3ccc(C(=O)O)cn3)CC1)C(C)(C)CCC2(C)C`, the Potency entry in test [1], in test [2], in test [3] and in test [4] was “inactive” each time.
Turning to `C/C(=C1\CCOC(=O)S1)N(C=O)Cc1cnc(C)nc1N`, the Potency result in test [1], in test [2], in test [3] and in test [4] was “inactive” throughout.
Consider `CC(=O)Oc1ccccc1C(=O)O`, for which the Potency entry in test [1], in test [2], in test [3] and in test [4] was “inactive” each time.
Turning to `S=C(NCc1ccc2c(c1)OCO2)N1CCN(c2ncnc3c2oc2ccccc23)CC1`, the Potency entry in test [1], in test [2], in test [3] and in test [4] was “inactive” in each case.
As to `COc1ccc2cc(CCC(C)=O)ccc2c1`, the Potency entry in test [1], in test [2], in test [3] and in test [4] was “inactive” throughout.
Regarding `CCOC(=O)c1c(C)n(C)c2ccc(O)cc12`, the Potency entry in test [1], in test [2], in test [3] and in test [4] was “inactive” each time.
For `CC[C@@H](C)[C@H](NC(=O)[C@H](CC1CCCCC1)NC(=O)c1ccno1)C(=O)N1CCC2(CCc3ccccc32)CC1`, the Potency result in test [1], in test [2], in test [3] and in test [4] was “inactive” in each case.
For the molecule `COc1ccc(CCN2CCN(CCCc3ccccc3)CC2)cc1OC`, the Potency result in test [1], in test [2], in test [3] and in test [4] was “inactive” each time.
As for `CN1C(=O)C(Cc2c[nH]c3ccccc23)NC1=S` (stereo not given), the Potency result in test [1], in test [2], in test [3] and in test [4] was “inactive” throughout.
Regarding `COc1ncnc(NS(=O)(=O)c2ccc(N)cc2)c1OC`, the Potency result in test [1], in test [2], in test [3] and in test [4] was “inactive” each time.
Regarding `COc1ccccc1-c1cccc(-c2c(O)c3cc(C#N)c(Cl)cc3[nH]c2=O)c1`, the Potency entry in test [1], in test [2], in test [3] and in test [4] was “inactive” each time.
Regarding `Cn1c(=O)n(-c2ccc(C(C)(C)C#N)cc2)c2c3cc(-c4cnc5ccccc5c4)ccc3ncc21`, the Potency in test [1] was 0.0385 µM (active); in test [2], 0.0343 µM (active); in test [3], 0.0611 µM (active); in test [4], 0.0685 µM (active).
Consider `O=C(O)Cc1ccccc1Oc1ccc(Cl)cc1Cl`, for which the Potency result in test [1], in test [2], in test [3] and in test [4] was “inactive” in each case.
As for `C=C1C(=CC=C2CCCC3(C)[C@@H]([C@H](C)C=CC=CC(O)(CC)CC)CC[C@@H]23)C[C@@H](O)C[C@@H]1O` (stereo not given in full), the Potency entry in test [1], in test [2], in test [3] and in test [4] was “inactive” each time.
Consider `CC(C)(C)C(O)/C=C/c1ccc2c(c1)OCO2` (stereo not given), for which the Potency result in test [1], in test [2], in test [3] and in test [4] was “inactive” throughout.
In the case of `CC1(C)OC2=C(C(=O)c3ccccc3C2=O)[C@H](NCc2ccccc2)[C@H]1O`, the Potency is 2.73 µM (active) in test [1], 3.06 µM (active) in test [2], 2.17 µM (active) in test [3] and 0.863 µM (active) in test [4].
Regarding `Fc1ccc(Cl)cc1-c1nc(Nc2ccncc2)c2nccnc2n1`, the Potency result in test [1], in test [2], in test [3] and in test [4] was “inactive” each time.
Consider `CCCCC/C(C=O)=C\c1ccccc1`, for which the Potency result in test [1], in test [2], in test [3] and in test [4] was “inactive” in each case.
`Cc1cnc(Nc2ccc(F)cc2Cl)nc1-c1c[nH]c(C(=O)N[C@H](CO)c2cccc(Cl)c2)c1`: the Potency was 19.3 µM (active) in test [1], 15.3 µM (active) in test [2], 7.69 µM (active) in test [3] and 17.2 µM (active) in test [4].
